For five compounds, activation results are on record in PubChem BioAssay AID631 (The Scripps Research Institute Molecular Screening Center, 2007).

Out of some 200,000 compounds screened, about 810 (0.41%) were called active. Cut-off read from the data, not from the text of the source: active = activation above about 19%; inactive = the rest. Many of the other results were omitted from the sample, so actives are more common in it than they were.

Peroxisome proliferator-activated receptor gamma (Homo sapiens), sequence (P37231 whole entry, looked up): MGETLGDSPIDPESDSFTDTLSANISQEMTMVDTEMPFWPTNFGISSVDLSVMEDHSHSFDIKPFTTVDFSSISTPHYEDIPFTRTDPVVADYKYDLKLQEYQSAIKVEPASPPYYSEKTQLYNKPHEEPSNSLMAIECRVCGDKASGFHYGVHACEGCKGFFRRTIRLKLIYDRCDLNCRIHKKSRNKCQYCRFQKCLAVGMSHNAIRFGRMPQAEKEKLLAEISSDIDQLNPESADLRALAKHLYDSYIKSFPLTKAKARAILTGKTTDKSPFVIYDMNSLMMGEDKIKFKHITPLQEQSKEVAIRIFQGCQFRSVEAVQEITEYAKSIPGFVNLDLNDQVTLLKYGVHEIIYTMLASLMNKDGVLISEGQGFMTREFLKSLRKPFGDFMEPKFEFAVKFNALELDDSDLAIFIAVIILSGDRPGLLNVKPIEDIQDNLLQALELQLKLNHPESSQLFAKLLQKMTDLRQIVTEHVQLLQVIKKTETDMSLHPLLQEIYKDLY

The experiment concerns the target Peroxisome proliferator-activated receptor gamma (Homo sapiens) (UniProt P37231). The experiment in a line: enhancers of SRC-1 binding to PPARgamma – biochemical, primary screen (AID 631).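 Note: 0% = DMSO and 100% = reference agonist.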 The following applies: PPARgamma-SRC-1 coactivator recruitment biochemical assay; at 8 µM; hits give high values.
As for `CSC1=NP(=S)(SC)N(C)c2nc3n(c21)CCC3` (stereo not given), the activation was 65.3% (active).

On to `CC(=O)NC(=O)NC(C)Cc1ccccc1` (stereo not given), for which the activation is 6.2% (inactive).

Turning to `Cc1ccc2c(c1)C1CN(C)CCC1N2C(=O)Cn1nnc(-c2ccccc2F)n1` (stereo not given), the activation was 3.5% (inactive).

For the compound `COc1cccc(-c2nc3ccc(N4CCN(C)CC4)cc3[nH]2)c1`, the activation is 3.8% (inactive).

Turning to `OCC#CC[N+]1(CC#Cc2ccccc2)CCCC1`, the activation is 4.2% (inactive).
